Data from PubChem BioAssay AID1578 (Sanford-Burnham Center for Chemical Genomics, 2009).
The campaign covered roughly 290,000 compounds. About 3,000 (1%) were called active. The entries come from a sample that favours actives as a whole. Unmarked numbers belong to inactive results. No stated cut-off is given here; in the data, active means inhibition mostly above about 36% (no sharp cut-off); inactive means mostly below about 34%.

assay: inhibition of NOD1-driven NF-kB reporter – cell-based, luminescence, uHTS, primary screen (AID 1578); conditions: NOD1-driven NF-kB luciferase reporter cells, at 4 µM, hits give high values;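 further: HEK-293T reporter cells stimulated with the NOD1 agonist gamma-tri-DAP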

First: O=C(NCCc1ccco1)C(=O)NCC1OCCCN1S(=O)(=O)c1ccc(F)cc1 (stereo not given)
Second: CN(CC(=O)N1CCN(c2ccc(F)cc2)CC1)S(=O)(=O)c1ccc2c(c1)c(=O)n(C)c(=O)n2C
The inhibition of the first is higher: 10.4% for the first, -11.7% for the second.

Compared with COc1ccc(S(=O)(=O)N(C)C)cc1NC(=O)[C@H](Cc1ccccc1)N1C(=O)c2ccccc2C1=O, Cc1ccc(S(=O)(=O)NC(Cc2ccccc2)C(=O)NN)cc1 (stereo not given) is lower in inhibition: 2% for the first, -27.9% for the second.

Going from O=c1nc(SCc2c(F)cccc2Cl)nc(-c2ccc(Cl)cc2)[nH]1 to O=c1nc(SCc2ccc(Cl)cc2)nc(-c2ccccc2)[nH]1, the inhibition falls from 9.8% to -3.2%.

Compared with C/C(COc1ccccc1)=N\NC(=O)c1nnn(-c2nonc2N)c1CSc1ccccc1, Cc1cc(NC(=O)c2ccccc2)n(-c2nc3ccccc3[nH]2)n1 is lower in inhibition: -2.2% for the first, -15% for the second.

Going from CCOc1cc(C2NC(=O)NC(c3ccccc3)=C2C(C)=O)ccc1OCC(N)=O (stereo not given) to COCCn1c(SCC(=O)Nc2cccc(C(=O)OC)c2)nc2ccccc2c1=O, the inhibition falls from 14.5% to 2.6%.

First: Cc1ccc(NC(=O)CCNC(=O)c2ccco2)cc1Cl
Second: Cc1c(Cl)cccc1NC(=O)Nc1ccccc1C(N)=O
The inhibition of the first is higher: -23.6% for the first, -30% for the second.

Going from O=[N+]([O-])c1ccc(Sc2nnnn2-c2ccccc2)c(Cl)c1 to O=C(O)c1ccc(Sc2nnnn2-c2ccccc2)c([N+](=O)[O-])c1, the inhibition falls from -1% to -15.3%.

Going from O=[N+]([O-])c1cc(S(=O)(=O)NCCN2CCOCC2)ccc1Sc1nnnn1-c1ccccc1 to COC(=O)c1ccc(Sc2nnnn2-c2ccccc2)c([N+](=O)[O-])c1, the inhibition rises from 46.1% to 48.6%.

Going from COC(=O)c1ccccc1NC(=O)CN1CCN(Cc2ccccc2)CC1 to CS(=O)(=O)N1CCN(c2ccccc2NC(=O)c2cc(Br)ccc2Cl)CC1, the inhibition falls from 1.4% to -10.8%.

Compared with Cc1nc(Nc2nc(CSc3nc4ccccc4[nH]3)cc(=O)[nH]2)nc2ccccc12, COc1ccc2nc(Nc3nc(CSc4nc5ccccc5[nH]4)cc(=O)[nH]3)nc(C)c2c1 is lower in inhibition: -5.7% for the first, -25.6% for the second.

Compared with O=S1(=O)CCOCCCN1Cc1ccccc1, O=S1(=O)CCOCCCN1Cc1cccc(F)c1 is lower in inhibition: -16.6% for the first, -39.7% for the second.

First: COc1ccc(C(=O)N/N=C/c2c(C)[nH]c(=O)[nH]c2=O)cc1
Second: COc1ccc(Oc2ccc(/C=N/NC(=O)c3cccnc3)cc2[N+](=O)[O-])cc1
The inhibition of the first is lower: -27.4% for the first, -17.7% for the second.

Compared with Cc1ccc(S(=O)(=O)NC(Cc2ccccc2)C(=O)O)cc1 (stereo not given), O=[N+]([O-])/C=C/c1ccc2c(ccn2Cc2ccccc2)c1 is higher in inhibition: -30.6% for the first, -4.4% for the second.

Going from Cc1nnc(SCC(=O)NNC(=O)c2ccc(Br)cc2)n1C to COc1ccc(CC(=O)Nc2c3c(nn2C(C)(C)C)CS(=O)C3)cc1 (stereo not given), the inhibition rises from -33.3% to -19.6%.

Going from CCC(=O)Nc1nc2c(s1)COc1ccccc1-2 to CCCC(=O)Nc1nc2c(s1)COc1ccccc1-2, the inhibition rises from 8.2% to 48.7%.

Compared with Cc1[nH]c2ccccc2c1C(=O)/C=C/c1ccccc1Cl, Cc1[nH]c2ccccc2c1C(=O)/C=C\c1ccccc1Cl is higher in inhibition: -24.5% for the first, -16.5% for the second.

Going from CC(c1ccccc1)N1CCn2c(nc3cc(NC(=O)c4cccs4)ccc32)C1 (stereo not given) to COCCN1CCn2c(nc3cc(NC(=O)c4cccs4)ccc32)C1, the inhibition falls from 0.3% to -28.2%.

Going from CN(C)c1ccc(-n2cccc2/C=C/[N+](=O)[O-])cc1 to COc1ccc(/C=C/C(=O)Nc2cc(C)nn2-c2nc3ccccc3[nH]2)cc1, the inhibition rises from -0.1% to 17.4%.

Compared with Cc1[nH]c2ccccc2c1C(=O)CSC(=S)N1CCOCC1, Cc1cc(Br)ccc1NC(=S)N1CCOCC1 is lower in inhibition: 3.9% for the first, -0.1% for the second.

Compared with CC[n+]1c(/C=C2\C=C(C)CC(C)(C)C2)sc2ccccc21, CCC1=C/C(=C/c2sc3ccccc3[n+]2CC)CC(C)(C)C1 is lower in inhibition: 20.8% for the first, -7.6% for the second.

Compared with N#Cc1nc(Cc2ccccc2)oc1NCc1ccccc1, N#Cc1nc(Cc2ccccc2)oc1NCc1cccnc1 is lower in inhibition: -5.9% for the first, -33.9% for the second.

Compared with COc1cccc(OC)c1C(=O)Nc1cc(C)nn1-c1nc2ccccc2[nH]1, Cc1cc(NC(=O)c2ccccc2F)n(-c2nc3ccccc3[nH]2)n1 is higher in inhibition: -24.9% for the first, -8.4% for the second.

Going from CCCCN(C)S(=O)(=O)c1cc2c3c(c1)CCC(=O)N3CCC2 to Cc1noc(C)c1C(=O)N1CCCC(N2CCN(c3cccc(C(F)(F)F)c3)CC2)C1 (stereo not given), the inhibition falls from -4.1% to -31.8%.

First: COc1ccc(-c2[nH]ncc2CN(C)Cc2cccnc2)c(OC)c1
Second: O=C(NC1CC2CCC(C1)N2Cc1ccco1)c1ccccc1 (stereo not given)
The inhibition of the first is higher: -16.3% for the first, -29.6% for the second.

In the case of O=c1nc(SCc2ccccc2Cl)nc(-c2ccc(Cl)cc2)[nH]1, the inhibition is reported as 57.8% (active).
With CN1CCN(S(=O)(=O)c2ccc(Sc3nnnn3-c3ccccc3)c([N+](=O)[O-])c2)CC1 the inhibition was 93.5% (active).
With Cc1ccc2c(C)nc(Nc3nc(CSc4nc5ccccc5[nH]4)cc(=O)[nH]3)nc2c1 the inhibition was 90.5% (active).
With O=S1(=O)CCOCCCN1Cc1cccc(C(F)(F)F)c1 the inhibition was 56.8% (active).
For Cc1ccc(S(=O)(=O)N[C@@H](Cc2ccccc2)C(=O)CCl)cc1, the inhibition was 87.7% (active).
For CCCCC(=O)Nc1nc2c(s1)COc1ccccc1-2, the inhibition was 62.4% (active).
With Cc1[nH]c2ccccc2c(=O)c1C(=O)/C=C/c1ccccc1 the inhibition was 79.7% (active).
For O=C(Nc1ccc2c(c1)nc1n2CCN(Cc2ccccc2)C1)c1cccs1, the inhibition was 89.9% (active).
For CN(c1ccccc1)c1ccc(/C=C/[N+](=O)[O-])cc1, the inhibition was 105% (active).
For CC[n+]1c(/C=C2/C=C(C)CC(C)(C)C2)sc2ccc(OC)cc21, the inhibition was 77.4% (active).
For N#Cc1nc(Cc2ccccc2)oc1NCc1ccccc1Cl, the inhibition was 57% (active).
In the case of COc1ccc(C(=O)Nc2cc(C)nn2-c2nc3ccccc3[nH]2)c(OC)c1, the inhibition is reported as 98.7% (active).
